The source of these data is PubChem BioAssay AID588689 (Southern Research Specialized Biocontainment Screening …, 2011).

Out of some 340,000 compounds screened, about 1,000 (0.29%) were called active. Rule as the data show it: inconclusive = inhibition above about 29% without an active follow-up result; inactive = below that. A selection follows. Results with a measured potency or affinity are listed apart.

This assay concerns the target Genome polyprotein (Dengue virus type 2 (strain 16681-PDK53)) (UniProt P29991). Briefly: Dengue-2 NS5 methyltransferase inhibitors, primary screen, biochemical, confirmation dose response (AID 588689). Particulars: Dengue-2 NS5 methyltransferase capping enzyme assay, at 25 µM, stronger effect = higher value.

Genome polyprotein (Dengue virus type 2 (strain 16681-PDK53)), sequence (P29991 whole entry, looked up): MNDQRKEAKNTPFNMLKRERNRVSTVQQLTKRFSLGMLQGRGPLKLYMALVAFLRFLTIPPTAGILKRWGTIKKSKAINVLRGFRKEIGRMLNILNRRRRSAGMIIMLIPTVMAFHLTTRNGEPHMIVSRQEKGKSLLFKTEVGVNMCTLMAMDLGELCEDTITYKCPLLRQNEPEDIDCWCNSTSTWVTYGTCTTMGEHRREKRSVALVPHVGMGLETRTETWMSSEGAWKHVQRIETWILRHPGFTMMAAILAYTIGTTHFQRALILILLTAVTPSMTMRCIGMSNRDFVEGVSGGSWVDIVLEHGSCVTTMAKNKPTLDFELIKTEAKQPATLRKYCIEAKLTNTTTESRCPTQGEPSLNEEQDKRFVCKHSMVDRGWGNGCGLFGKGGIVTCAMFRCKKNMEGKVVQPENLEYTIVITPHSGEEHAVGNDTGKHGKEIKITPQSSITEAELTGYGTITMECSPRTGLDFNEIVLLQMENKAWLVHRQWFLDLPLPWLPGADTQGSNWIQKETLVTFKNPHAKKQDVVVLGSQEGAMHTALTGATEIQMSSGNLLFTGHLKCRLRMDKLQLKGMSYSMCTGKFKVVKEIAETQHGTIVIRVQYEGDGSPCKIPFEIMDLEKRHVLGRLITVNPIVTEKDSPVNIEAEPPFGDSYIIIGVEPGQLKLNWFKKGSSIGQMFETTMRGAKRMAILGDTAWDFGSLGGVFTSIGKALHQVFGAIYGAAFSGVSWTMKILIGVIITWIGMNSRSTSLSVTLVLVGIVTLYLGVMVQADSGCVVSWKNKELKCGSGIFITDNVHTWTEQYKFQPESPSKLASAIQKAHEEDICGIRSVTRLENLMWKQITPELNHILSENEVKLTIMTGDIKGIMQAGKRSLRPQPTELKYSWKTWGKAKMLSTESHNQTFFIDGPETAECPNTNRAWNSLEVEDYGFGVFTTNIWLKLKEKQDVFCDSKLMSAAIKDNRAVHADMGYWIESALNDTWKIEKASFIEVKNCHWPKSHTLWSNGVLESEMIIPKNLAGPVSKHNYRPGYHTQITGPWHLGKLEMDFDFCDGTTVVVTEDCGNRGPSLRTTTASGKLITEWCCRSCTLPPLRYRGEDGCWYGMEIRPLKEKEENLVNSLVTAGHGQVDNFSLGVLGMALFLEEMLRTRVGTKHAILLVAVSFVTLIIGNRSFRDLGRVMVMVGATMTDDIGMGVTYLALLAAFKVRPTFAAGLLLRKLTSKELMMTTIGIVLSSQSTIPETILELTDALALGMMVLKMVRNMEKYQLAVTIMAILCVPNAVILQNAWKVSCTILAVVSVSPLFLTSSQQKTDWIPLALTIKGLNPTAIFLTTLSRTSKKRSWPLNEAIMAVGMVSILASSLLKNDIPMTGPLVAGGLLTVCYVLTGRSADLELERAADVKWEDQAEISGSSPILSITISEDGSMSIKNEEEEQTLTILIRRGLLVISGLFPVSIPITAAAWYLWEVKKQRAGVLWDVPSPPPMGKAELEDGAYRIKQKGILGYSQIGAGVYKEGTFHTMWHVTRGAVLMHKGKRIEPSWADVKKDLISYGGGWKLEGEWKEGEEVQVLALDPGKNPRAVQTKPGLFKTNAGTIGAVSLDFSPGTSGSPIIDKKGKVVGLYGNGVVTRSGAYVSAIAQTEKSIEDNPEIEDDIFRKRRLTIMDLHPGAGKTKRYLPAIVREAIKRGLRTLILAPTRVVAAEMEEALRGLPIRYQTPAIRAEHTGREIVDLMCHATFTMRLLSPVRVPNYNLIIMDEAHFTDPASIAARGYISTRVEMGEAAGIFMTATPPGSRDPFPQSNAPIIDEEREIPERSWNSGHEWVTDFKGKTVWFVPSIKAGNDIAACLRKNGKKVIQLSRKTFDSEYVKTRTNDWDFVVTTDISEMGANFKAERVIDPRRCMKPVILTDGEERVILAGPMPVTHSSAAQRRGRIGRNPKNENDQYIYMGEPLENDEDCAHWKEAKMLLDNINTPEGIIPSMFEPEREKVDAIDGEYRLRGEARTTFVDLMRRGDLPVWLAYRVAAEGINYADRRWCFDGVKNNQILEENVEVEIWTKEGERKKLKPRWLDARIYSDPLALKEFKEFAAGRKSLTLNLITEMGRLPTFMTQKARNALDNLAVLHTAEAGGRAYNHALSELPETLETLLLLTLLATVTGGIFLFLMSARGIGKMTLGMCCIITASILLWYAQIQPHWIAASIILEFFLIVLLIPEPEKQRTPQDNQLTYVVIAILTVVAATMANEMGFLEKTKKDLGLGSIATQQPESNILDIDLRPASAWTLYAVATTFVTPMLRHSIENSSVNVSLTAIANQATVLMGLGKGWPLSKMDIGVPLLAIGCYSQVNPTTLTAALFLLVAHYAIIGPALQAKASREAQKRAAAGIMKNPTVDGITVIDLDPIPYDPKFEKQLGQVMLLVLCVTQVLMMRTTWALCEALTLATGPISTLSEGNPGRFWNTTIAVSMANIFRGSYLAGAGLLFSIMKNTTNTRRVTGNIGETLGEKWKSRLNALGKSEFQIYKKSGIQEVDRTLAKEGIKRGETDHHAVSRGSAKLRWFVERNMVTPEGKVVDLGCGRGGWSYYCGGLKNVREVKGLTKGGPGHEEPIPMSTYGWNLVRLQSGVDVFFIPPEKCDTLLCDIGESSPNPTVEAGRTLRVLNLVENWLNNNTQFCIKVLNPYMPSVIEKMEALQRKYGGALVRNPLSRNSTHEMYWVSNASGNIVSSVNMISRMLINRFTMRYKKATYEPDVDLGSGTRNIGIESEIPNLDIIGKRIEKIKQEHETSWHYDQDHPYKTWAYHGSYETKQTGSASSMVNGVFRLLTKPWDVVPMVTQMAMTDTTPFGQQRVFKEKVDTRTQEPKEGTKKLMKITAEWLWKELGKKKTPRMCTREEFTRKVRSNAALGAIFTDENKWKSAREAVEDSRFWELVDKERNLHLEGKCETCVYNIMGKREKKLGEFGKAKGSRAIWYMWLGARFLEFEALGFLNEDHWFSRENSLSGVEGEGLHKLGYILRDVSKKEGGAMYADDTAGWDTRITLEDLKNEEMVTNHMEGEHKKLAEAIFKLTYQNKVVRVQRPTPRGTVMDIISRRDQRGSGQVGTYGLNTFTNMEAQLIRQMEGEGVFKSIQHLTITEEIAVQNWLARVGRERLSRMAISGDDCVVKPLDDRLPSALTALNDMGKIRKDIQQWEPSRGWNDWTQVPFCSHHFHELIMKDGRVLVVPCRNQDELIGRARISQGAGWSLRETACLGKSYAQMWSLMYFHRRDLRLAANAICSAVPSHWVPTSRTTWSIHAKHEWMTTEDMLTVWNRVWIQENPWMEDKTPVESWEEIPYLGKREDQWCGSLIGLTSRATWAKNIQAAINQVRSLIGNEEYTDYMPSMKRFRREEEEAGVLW

In the case of `O=C(NCc1ccccc1)N1CCC(CO)(CCc2ccccc2)CC1`, the inhibition is 5.32% (inactive). Same read-out and setting: to `CC(C)C1Nc2ccc(S(N)(=O)=O)cc2C2C=CCC21` (stereo not given) belongs 16% (inactive); to `O=C(O)C1Nc2c(Cl)cc(Cl)c(Cl)c2C2C=CCC12` (stereo not given), 8.87% (inactive); to `CCOC(=O)N1CCC(NC(=O)CCS(=O)(=O)c2ccc3c(c2)CCN3C(C)=O)CC1`, 0% (inactive). Regarding `CCOC(=O)c1c(C)oc2c1cc(O)c1ccccc12`, the inhibition was 18.5% (inactive). Regarding `CCOC(=O)/C=C(\C)Sc1cc(=O)oc2ccccc12`, the inhibition is -12.1% (inactive). As for `O=C(O)COc1ccc(/C=C/C(=O)c2ccc3ccccc3c2)cc1`, the inhibition is 21.6% (inactive). Same read-out and setting: with `CCOc1ccc(/C=C/C(=O)c2ccccc2)cc1` the figure was -8.48% (inactive); with `CCOC(=O)c1[nH]nc2c1C(=O)N(Cc1ccccc1)C2=O`, -0.68% (inactive); with `CCCCNC(=O)c1sc2ncnc(N3CCc4ccccc4C3)c2c1C`, -8.03% (inactive). The same measure, in the same setting: with `Cc1cc(C)cc(NC(=S)N(Cc2ccc(Br)cc2)Cc2ccc(C(=O)O)cc2)c1` the figure was -6.24% (inactive).

For the compound `Cc1cccc(NC(=S)N(Cc2ccc(Cl)cc2)Cc2ccc(C(=O)O)cc2)c1`, the inhibition was -0.79% (inactive). As to `CC1CCCN(C(=O)CCNC(=O)Cn2cnc3ccccc3c2=O)C1` (stereo not given), the inhibition was -2.67% (inactive). The same measure, in the same setting: to `NS(=O)(=O)c1ccc(Sc2ccc3ccccc3c2)nc1` belongs -5.01% (inactive); to `COc1ccc(S(=O)(=O)Oc2ccc3ccccc3c2)cc1`, 0.73% (inactive); to `COC(=O)c1ccc(NC(=O)C(=O)N2CCN(C(=S)Nc3cccc(C)c3C)CC2)cc1`, -4.36% (inactive). As for `COc1ccc(NC(=O)Cc2c(C(=O)O)n(C)c3ccccc23)cc1OC`, the inhibition is -17.2% (inactive). For the compound `C[C@H](CO)N1C[C@H](C)[C@@H](CN(C)C(=O)Nc2ccccc2)Oc2c(NC(=O)Cc3ccccc3)cccc2C1=O`, the inhibition is -4% (inactive). Same read-out and setting: to `COC(=O)c1c(C(=O)OC)c2ccccn2c1C(=O)c1ccccc1` belongs -4.66% (inactive). For `COC(=O)c1cc2c(-c3ccccc3)cc3ccccn3c-2c1C(=O)OC`, the inhibition was 27.1% (inactive). For `COc1ccc(CN(C)C(C)C(=O)Nc2ccc(S(=O)(=O)N3CCCCC3)cc2)cc1F` (stereo not given), the inhibition was 0.37% (inactive).

In the case of `CSCCC(C(=O)OCC(=O)c1ccc(C)c(C)c1)N1C(=O)c2cc(Cl)c(Cl)cc2C1=O` (stereo not given), the inhibition is 10.7% (inactive).

On to `O=C1NCCCC2c3c(cc(Br)c(O)c3Br)OC12N1CCOCC1` (stereo not given), for which the inhibition was 17% (inactive). In addition, the inhibition (measured here: pilot screen replicate inhibition) was -2.28%.

Regarding `O=C1NCCCC2c3c(cc(Br)c(O)c3Br)OC12N1CCCCC1` (stereo not given), the inhibition is 10.4% (inactive). Still for that read-out and setting: to `CCOC(=O)C(NC(=O)Cc1ccccc1)(Nc1cc(C)on1)C(F)(F)F` (stereo not given) belongs -5.64% (inactive). On the same count and under the same terms, to `CCCn1c(SCC(=O)c2[nH]c(C)c(C(C)=O)c2C)n[nH]c1=O` belongs -15.1% (inactive). Still for that read-out and setting: to `COc1ccc(CCNC(=O)C2CC(c3ccc([N+](=O)[O-])cc3)=NO2)cc1` (stereo not given) belongs 2.79% (inactive).

For `CN(C1CCCCC1)S(=O)(=O)c1cn(C)c(=O)n(C)c1=O`, the inhibition is -3.31% (inactive). Same read-out and setting: to `COc1cc(C=NNC(=O)c2ccccc2NS(=O)(=O)c2cccs2)cc(OC)c1O` belongs 2.21% (inactive). On the same count and under the same terms, with `O=C(NN=Cc1ccc(O)cc1)c1ccccc1NS(=O)(=O)c1cccs1` the figure was 2.92% (inactive); with `O=c1cc(-c2nn[nH]n2)[nH]c(=O)[nH]1`, -0.8% (inactive). Still for that read-out and setting: to `O=C(CN1C(=O)c2cccc([N+](=O)[O-])c2C1=O)N1CCc2ccccc2C1` belongs -5.49% (inactive); to `O=c1c(C(c2ccc(Cl)cc2)c2c(O)nc3n(c2=O)CCS3)c(O)nc2n1CCS2`, 3.89% (inactive). As for `O=c1c(C(c2ccc(O)cc2)c2c(O)nc3n(c2=O)CCCS3)c(O)nc2n1CCCS2`, the inhibition was 60.7% (inactive). Still for that read-out and setting: with `O=c1c(C(c2ccc(Br)cc2)c2c(O)nc3n(c2=O)CCS3)c(O)nc2n1CCS2` the figure was 11.7% (inactive); with `O=c1c(C(c2ccc(F)cc2)c2c(O)nc3n(c2=O)CCS3)c(O)nc2n1CCS2`, -0.78% (inactive); with `O=Cc1ccc(F)c([B-](F)(F)F)c1`, -5.86% (inactive). Same read-out and setting: to `COc1ccc(N2CC(C(=O)NC3CCCCC3)CC2=O)cc1` (stereo not given) belongs -15.2% (inactive); to `NC(=S)N=Nc1c(O)[nH]c2ccc(F)cc12`, 1.93% (inactive). On to `NC(=S)N=Nc1c(O)[nH]c2ccccc12`, for which the inhibition was -8.45% (inactive). In the case of `Cc1ccc(C)c(S(=O)(=O)NC2CCSC2=O)c1` (stereo not given), the inhibition was 0% (inactive). For `COc1ccc(NS(=O)(=O)c2cc(NC(=O)c3cccc(OCc4c(C)noc4C)c3)ccc2OC)cc1`, the inhibition was -4.53% (inactive). Still for that read-out and setting: to `Clc1ccc(Oc2nc(Oc3ccc(Cl)cc3)nc(N3CCOCC3)n2)cc1` belongs 5.62% (inactive); to `CC(NC(=O)C12CC3CC(CC(C3)C1)C2)C(=O)N/N=C/C1=C(N2CCOCC2)C(=C\c2ccccc2)/CC1` (stereo not given), -2.59% (inactive); to `CN(C)c1cccc2c1C(=O)c1ccccc1C2=O`, 2.91% (inactive). The same measure, in the same setting: to `CN(CCO)C(=O)c1cccc2c1-c1ccccc1C2=O` belongs 2.07% (inactive); to `Cc1nnc(NC(=O)CSc2nnc(CCNC(=O)c3ccccc3F)n2C)s1`, -9.78% (inactive); to `Cc1cc(=O)oc2c(O)c(O)ccc12`, 0.73% (inactive).

In the case of `O=C(O)c1cccc(O)c1O`, the inhibition is 2.93% (inactive).

As to `O=C1c2ccccc2C(=O)c2c1ccc(O)c2O`, the inhibition was 0% (inactive). Same read-out and setting: to `Cc1oc2c(O)c(O)ccc2c(=O)c1-c1ccccc1` belongs 1.39% (inactive); to `CC(C)(Oc1ccc(Cl)cc1)C(=O)Nc1ccc2oc(-c3ccncc3)nc2c1`, 2.08% (inactive). On the same count and under the same terms, with `COc1cc(C)c(S(=O)(=O)NCc2ccc3c(c2)OCO3)cc1C` the figure was -1.39% (inactive).

As for `Cc1nn(-c2ccccc2)nc1CNC(=O)C(C)Cc1ccccc1` (stereo not given), the inhibition is -2.38% (inactive). In the case of `O=C(C1=C[C@H](C2CCCCC2)C[C@H](OCc2ccc(CO)cc2)O1)N1CCOCC1`, the inhibition was -6.54% (inactive). `CCCCC(NC(=O)Cc1c(C)c2cc3c(C)c(C)oc3c(C)c2oc1=O)C(=O)O` (stereo not given): the inhibition was 1.31% (inactive). With `CCCC(NC(=O)Cc1c(C)c2cc3c(C)c(C)oc3c(C)c2oc1=O)C(=O)N[C@@H](Cc1ccccc1)C(=O)O` (stereo not given in full), the inhibition was 1.45% (inactive). Same read-out and setting: to `Cc1c(CC(=O)N[C@@H](C)C(=O)O)c(=O)oc2c(C)c3occ(-c4ccccc4)c3cc12` belongs -0.65% (inactive); to `CSC[C@H](NC(=O)Cc1c(C)c2cc3c(C)c(C)oc3cc2oc1=O)C(=O)N[C@@H](Cc1ccccc1)C(=O)O`, 1.4% (inactive).
